Screens (PubChem BioAssay)
This is a sample that favours compounds with a hit; in the whole collection about 1.8% have one here.
Bfl-1 A1 inh = inhibitors of the anti-apoptotic protein A1, read as caspase activation. MEF A1-2A-BIM cells, Caspase-Glo 3/7 luminescence, 3 h; percent of clofoctol response, vehicle zero. caspase activation, % (test concentration not listed). hit rate 0.066% among 330,000. AID 2462;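 active = over half of replicate activation scores above 10%, or exactly half above 10 with the replicate mean above 10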
aDG glyco up = alpha-DG glycosylation activation; Pro5-aDG cells, alpha-DG glycosylation AlphaScreen (IIH6); 0% Pro5, 100% B10-LARGE cell signal; hit rate 0.22% among 360,000; activation, % at 10 µM; AID 624168;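 active = activation of at least 8% versus controls, or a plate z-score of at least 8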;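 also: Pro5 are CHO cells carrying HIG-tagged alpha-DG that lacks glycosylation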
Mot1-301 SUMO = SUMOylation pathway inhibition by Mot1-301 growth rescue. S. cerevisiae Mot1-301 growth rescue, ATP luminescence, 38.5C; percent above DMSO median, 100 means doubled. growth rescue, % at 18.8 µM. hit rate 1% among 320,000. AID 2716;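 active = every valid replicate shows activation above 250% relative to neutral control wells; inactive = the rest, any valid replicate at or below 250%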;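 also: OY570 slx delta 5 strain wells were the positive control but not used for scaling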
ARNT-TACC3 inh = ARNT/TACC3 interaction disruption. AlphaScreen His-ARNT PAS-B/GST-TACC3 binding, luminescence; TACC3 fragment carries E629A point mutation. inhibition, % at 9.99 µM. hit rate 0.66% among 390,000;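 active = mean inhibition of replicates at least 50% and at least half of replicates each reaching 50%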;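 also: 0% = complete ARNT plus TACC3 wells and 100% = ARNT alone without TACC3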
AI-2 QS mod = modulators of Vibrio harveyi AI-2 quorum sensing system | Vibrio harveyi JMH597 AI-2 luminescence/OD600 ratio, 9 h; active compounds read low; strain lacks LuxN and CqsS sensors; 0 = neutral-control median | activity change, % at 7.5 µM | hit rate 0.4% among 300,000; in the data active = activity change below about -75%, passing the limit was not always enough;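 also: luminescence divided by OD600 gain over 9 h not by final OD600 alone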
Yeast Mot1 SUMO = SUMO pathway inhibitors in yeast Mot1-301 growth | shares compounds with Mot1-301 SUMO | S. cerevisiae Mot1-301 galactose growth, ATP luminescence, 24 h; -100 = growth of slx-deleted rescue strain | growth activity, percent, % at 42 µM | 2,300 tested, under 10 active | AID 493004;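 active = Signal drops as the depositor expects, and the fitted half-maximal dose is no more than ten times the top valid tested dose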;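 also: more negative values mean stronger growth rescue toward the control strain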
Numbers without * were called inactive; . = no result given; + = active, no number; [ ] = another dose, or the depositor's remark.

SMILES	Bfl-1 A1 inh	aDG glyco up	Mot1-301 SUMO	ARNT-TACC3 inh	AI-2 QS mod	Yeast Mot1 SUMO
CCN=C1S/C(=C/c2ccc(-c3ccc(F)cc3)o2)C(=O)N1CC	-1	0	956*	-5	0	-1
CCCN1CCN(CCCNC(=O)CCn2nc(-c3ccccc3)ccc2=O)CC1	0	0	565*	-4	-13	0
CN(C)CCNC(=O)c1c(O)c2c([nH]c1=O)CCCC2	1	0	630*	-1	30	0
CO[C@H]1CN(C)C(=O)c2cc(NS(=O)(=O)c3ccc(Oc4ccccc4)cc3)ccc2OC[C@@H](C)NC[C@H]1C	.	.	.	-30	.	.
C/C(=N\N1CCN(Cc2ccccc2Cl)CC1)c1ccc([N+](=O)[O-])cc1	1	0	832*	12	-5	1
CC(=O)N(C(C)=O)C1=C(C#N)C2(CCCCC2)Cc2ccccc21	0	0	871*	-7	6	-1
Cc1nc2ccccc2c(=O)n1CC(=O)N1CCOCC1	0	0	687*	-13	7	1
CC(C)(C)c1ccc(C(=O)NCCC(=O)N2CCN(c3ncccn3)CC2)cc1	0	0	552*	1	14	0
COCCN(C(=O)COC(=O)c1cc2ccccc2cc1OC)c1c(N)n(Cc2ccccc2)c(=O)[nH]c1=O	-1	0	-17	2	13	.
Cc1[nH]oc(=O)c1N=Nc1c(Cl)cccc1Cl	0	0	358*	0	44	0
O=C(Nc1nnc(-c2ccccc2SCc2ccccc2)s1)Nc1ccccc1F	0	0	.	0	-7	.
CC(=O)NCC(=O)NC(Cc1ccccc1)C(N)=O (stereo not given)	0	0	-2	3	18	.
O=c1oc2ccccc2c2c1cnc1ccccc12	.	0	.	18	.	.
CCOc1ncccc1-c1nc(-c2cccs2)no1	0	0	916*	4	9	0
Cc1ccc(NC(=O)c2ccc3nsnc3c2)c(C)c1	2	0	-13	-2	25	.
O=C(CCN1CCCCC1)c1cccc(Cl)c1	.	0	.	-5	.	.
Cc1ccc2nc(SCC(=O)Nc3cccc(S(N)(=O)=O)c3)[nH]c2c1	1	0	741*	2	-1	0
CC(C)c1nnc(SCC(=O)N2CCc3ccccc32)n1C	-1	0	-15	-7	11	.
O=C(c1ccc(C(F)(F)F)cc1)N1CCC(=O)N(C(COCc2ccc(Cl)cc2)Cc2ccccc2)CC1 (stereo not given)	0	1	6	-11	13	.
Cn1cnc(S(=O)(=O)N2CCCCN3[C@H](CO)[C@H](c4ccc(-c5ccc(F)cc5)cc4)[C@H]3C2)c1	.	.	.	-3	.	.
COc1ccc(OC)c(-c2cc(C(=O)Nc3c(C)nn(Cc4ccccc4Cl)c3C)no2)c1	0	1	571*	-9	-10	0
CC(C)C(CC(=O)NCc1ccco1)c1ccco1 (stereo not given)	0	0	646*	-8	10	0
Cc1cccc(N(C(=O)c2cnc3n(c2=O)CCS3)C2CCCCC2)c1	1	0	-18	-8	22	.
COc1ccc(C(=O)N2CCN(c3ccc(NC(=O)c4cccnc4)cc3)CC2)cc1	1	0	458*	-8	30	0
O=C(O)c1c(C(=O)O)c(-c2ccc(F)cc2)n2c1CCC2	1	0	499*	.	23	0
COc1cccc(Cn2cnc3c(NS(=O)(=O)c4cccc(Cl)c4Cl)c(C)c(C)cc32)c1	0	0	411*	-7	40	-1
CC(=O)CSc1ncnc2sc3c(c12)CCCC3	-1	0	712*	-3	3	0
O=C(C[C@@H]1C[C@H]2c3cc(NC(=O)NC4CCCC4)ccc3O[C@H]2[C@@H](CO)O1)NCc1cc(F)ccc1F	.	.	.	-2	.	.
Nc1ccc(NC(=O)c2ccco2)c(Cl)c1	0	0	439*	3	25	0
Cc1ccnn1C(C)C(=O)O (stereo not given)	0	0	-11	-5	4	.
